The values that follow come from PubChem BioAssay AID588726 (The Scripps Research Institute Molecular Screening Center, 2011).

Among all 360,000 compounds or so, about 8,200 (2.3%) were called active. The sample as a whole holds a higher share of actives than the screen did. Unmarked numbers belong to inactive results. Cut-off read from the data, not from the text of the source: active = inhibition above about 27%; inactive = the rest.

What is called inhibition is the relative decrease from the control value, in per cent.

Chain of Fructose-bisphosphate aldolase (Mycobacterium tuberculosis (strain ATCC 25618 / H37Rv)) (P9WQA3 whole entry, looked up): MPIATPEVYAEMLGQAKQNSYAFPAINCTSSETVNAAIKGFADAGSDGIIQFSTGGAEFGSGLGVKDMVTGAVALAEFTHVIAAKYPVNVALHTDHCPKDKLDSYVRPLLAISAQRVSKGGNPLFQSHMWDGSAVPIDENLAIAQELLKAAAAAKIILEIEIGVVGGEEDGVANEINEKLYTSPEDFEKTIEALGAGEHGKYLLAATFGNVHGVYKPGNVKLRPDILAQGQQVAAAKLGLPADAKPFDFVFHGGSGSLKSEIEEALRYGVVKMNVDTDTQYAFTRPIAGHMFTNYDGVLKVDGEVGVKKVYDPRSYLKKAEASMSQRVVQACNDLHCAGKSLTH

The experiment addresses Fructose-bisphosphate aldolase (Mycobacterium tuberculosis (strain ATCC 25618 / H37Rv)) (UniProt P9WQA3). Put plainly: M. tuberculosis aldolase activity blockers – biochemical, fluorescence, strain H37Rv, primary screen (AID 588726).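 Note: 0% = vehicle and 100% = reference inhibitor.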 As to conditions: purified M. tuberculosis FBA, fluorescence read-out, at 1 µM, stronger effect = higher value.
Consider `COCCNC(=O)/C(C#N)=C/c1nc(N(C)C)n(-c2ccc(F)cc2)c1Cl`, for which the inhibition is 0.71%.
As for `CCOC(=O)Cc1csc(SCc2cc(=O)oc3cc(O)ccc23)n1`, the inhibition was 2.87%.
Then `CCN(CC(=O)Nc1c(F)cccc1F)C(=O)c1cnc(C)cn1`, with 2.56%; and `Cc1c(CCC(=O)O)c(=O)oc2cc(OCc3ccc(Br)cc3)ccc12`, with 46.6% (active).
The result for `COCCNC(=O)C1CCN(S(=O)(=O)c2ccc3c(c2)OCCO3)CC1` reads -1.67%.
Then `O=C1CC(Cc2ccc(Cl)cc2)C(=O)N1c1cc(Cl)ccn1` (centres undefined), with -3.99%; and `COc1ccc(CN(C)C(=O)c2cc(-c3ccc(C)cc3C)nc3ccccc23)c(OC)c1OC`, with -0.53%.
Take `Cc1ccc(C(=O)OCC(=O)Nc2ccc(Cl)cn2)cc1S(=O)(=O)N1CCOCC1`: the inhibition is -2.24%.
Then `CC(=O)c1cccc(NC(=O)COc2ccc(S(=O)(=O)N3CCOCC3)cc2)c1`, with -1.21%.
The result for `O=c1oc2ccccc2cc1-c1cn(-c2ccccc2)c(=S)[nH]1` reads 40.4% (active).
Then `O=C(COc1ccc(Cl)cc1Cl)NCCCNC(=O)c1cnccn1`, with 4.96%; and `CCN1CCCC1CNC(=O)c1ccc2c(c1)NC(=O)/C(=C\c1ccccc1F)S2` (centres undefined), with -6.09%; and `CC(=O)N1CCSc2ccc(S(=O)(=O)N3CCC(C)CC3)cc21`, with 3.62%.
In the case of `Cc1nn2c(=O)cc(COC(=O)c3ccc(NC(=O)C(C)(C)C)cc3)nc2s1`, the inhibition was -0.5%.
As to `O=C(NCc1ccco1)c1ccc([N+](=O)[O-])cc1Cl`, the inhibition is 3.22%.
Then `COC(=O)COc1cc(C)cc2oc(=O)c3c(c12)CCCC3`, with 28.4% (active); and `COCc1c(N)c(C)nc(Cl)c1C#N`, with 7.26%.
The result for `CCCSc1nc(NCc2ccco2)c2c3c(sc2n1)COC(C)(CC)C3` (centres undefined) reads 2.94%.
The result for `Cc1c(CCC(=O)N[C@@H](CC(C)C)C(=O)O)c(=O)oc2c(C)c3oc4c(c3cc12)CCCC4` reads 13.8%; that for `COc1ccc(CCNC(=O)C2CC3Cn4c(nc5cc(C)c(C)cc54)C3N2C)cc1` (centres undefined), 1.06%; that for `CCc1cc(=O)oc2cc(OCC(=O)N3CCCc4ccccc43)ccc12`, 5.17%.
As to `Cc1ccc(-c2nn(-c3cccc(F)c3)cc2CNCCc2ccncc2)o1`, the inhibition was 3.67%.
Then `Cn1c(=O)c2c(nc(N3CCOCC3)n2CCNC2=NCCC2)n(C)c1=O`, with 0.36%; and `Cc1ccc(Cn2c(=N)c(S(=O)(=O)c3ccc(C)cc3)cc3c(=O)n4ccccc4nc32)cc1`, with 3.69%; and `CCC1CCCCN1CCCNC(=O)c1cc2c(Cl)nc3ccccc3c2s1` (centres undefined), with -4.11%.
The result for `CCCNC(=O)NC(=O)COC(=O)CC(NC(N)=O)c1ccc(Cl)cc1` (centres undefined) reads -6.17%; that for `O=C(Nc1ccc(Cl)cn1)c1ccccc1-c1ccccc1`, -2.1%.
Then `CCOc1ccc2nc(NCCNC(=O)C(C)(C)C)c(C)cc2c1`, with 26.1%; and `CC(Nc1nc(N2CCOCC2)nc2ccccc12)c1ccccc1` (centres undefined), with 50.4% (active); and `O=C(CCNC(=O)c1ccc(Br)cc1)NCC(c1ccco1)N1CCCCC1` (centres undefined), with -0.35%.
On to `NS(=O)(=O)c1ccc(N2C(=O)C3C4CC(C(Br)C4Br)C3C2=O)cc1` (centres undefined), for which the inhibition was 2.97%.
Then `C=CCNC(=O)C1CC2c3ccccc3C1c1ccccc12` (centres undefined), with -1.94%.
The result for `CC(C)c1nc(N2CCOCC2)c(C#N)c2c1COC(C)(C)C2` reads 48.2% (active); that for `O=c1c2ccccc2nc(-c2ccccc2)n1-c1ccccn1`, -4.31%.
Then `COc1cccc(C(=O)N/N=C(\C)c2cccc(NC(=O)c3ccc(F)cc3)c2)c1OC`, with -1.27%; and `FC(F)(F)c1ccc(-c2cccc3c2C2CC3CCN2Cc2ccccc2)cc1` (centres undefined), with 4.42%; and `COc1cccc(-c2coc3cc4oc(=O)c(CC(=O)O)c(C)c4cc23)c1`, with 6.49%.
As to `CCCCC(CC(C)O)c1n[nH]c(=S)n1-c1ccccc1` (centres undefined), the inhibition is 2%.
Turning to `CC1(C(=O)NCc2ccc(F)c(F)c2)Cc2c(-c3ccc4c(c3)OCO4)ccnc2O1` (centres undefined), the inhibition is 44.6% (active).
As to `CN(C(=O)c1cccc(NC(=O)Cc2ccc(NC(=O)C3CCCN(C(=O)C4CC4)C3)cc2)c1)C1CC1` (centres undefined), the inhibition was 0.61%.
As to `Cc1ccc(C)c(S(=O)(=O)N2CC(=O)Nc3ccccc32)c1`, the inhibition was 31.2% (active).
With `CN(C(=O)c1cc2c(=O)n3ccccc3nc2s1)C1CCCCC1`, the inhibition was 94.8% (active).
Then `COc1ccc2sc(-c3ccccc3OC)c(-c3ccc(OCCN4CCCC4)cc3)c2c1`, with 0.37%; and `CCOC(=O)c1cc2c(=O)n3ccccc3nc2n(CC(C)C)c1=NC(=O)c1c(-c2c(F)cccc2Cl)noc1C`, with 13.1%; and `Cc1nc2ccccc2cc1O`, with 116% (active).
The result for `O=c1[nH]c2ccccc2n2c(-c3ccccc3)nnc12` reads 4.09%; that for `Oc1c(Cl)cc(Cl)c(Cl)c1Cc1c(O)c(Cl)cc(Cl)c1Cl`, 0.15%; that for `CCN(CC(=O)NCCc1ccccc1)S(=O)(=O)c1ccc(C)cc1`, -0.83%.
In the case of `O=S(=O)(Nc1ccc2[nH]ncc2c1)c1ccccc1Cl`, the inhibition was -2.11%.
The result for `O=C(NCc1ccccc1)c1ccc(CNc2c(N3CCCC3)c(=O)c2=O)cc1` reads 4.44%.
The result for `Cc1cc(Cl)ccc1N1C(=O)CC(SCCC(=O)O)C1=O` (centres undefined) reads 5.32%.
Then `O=c1[nH]nc(SCCS(=O)(=O)c2ccc(F)cc2)n1-c1ccccc1C(F)(F)F`, with 1.24%; and `O=C1/C(=C/c2coc3ccc(O)cc3c2=O)SC(=S)N1c1ccccc1`, with -0.97%.
Regarding `CCCCC(=O)NNC(=S)NC(=O)C(c1ccccc1)c1ccccc1`, the inhibition was 6.76%.
Then `COc1ccc(-n2nc(C(=O)NCC(=O)Nc3cccc(C)n3)c3ccccc3c2=O)cc1`, with -0.39%; and `CN(CCc1ccccn1)C(=O)c1ccc(OC2CCN(Cc3ccccn3)CC2)cc1`, with 3.08%; and `COCCNC(=O)c1ccccc1-c1nc(-c2ccccc2Cl)no1`, with 0.39%.
The result for `O=S(=O)(c1ccccc1)N1CN(Cc2ccc(F)cc2)c2nc3ccccc3nc21` reads 1.18%.
The result for `CN(CC(=O)NCCc1ccccn1)S(=O)(=O)c1ccc(Cl)cc1` reads -1.58%; that for `COC(=O)C1=CO[C@@H](O[C@@H]2O[C@H](CO)[C@@H](O)[C@H](O)[C@H]2O)C2C1C[C@H](O)[C@@H]2C` (some centres undefined), -0.2%; that for `CC(C)(C)c1ccc(/C=C/C(=O)NCCCn2ccnc2)cc1`, 1.36%.
On to `CC/C(=N/Nc1ccccc1)c1cnnc(SC)n1`, for which the inhibition was 0.39%.
The result for `Nc1cccc(-c2cc(-c3ccccc3)nc(-c3cccc(N)c3)n2)c1` reads 16.1%; that for `CC(C)(C)OC(=O)NC(Cc1ccccc1)C(=O)NC(CSC1CCCCO1)C(=O)NN` (centres undefined), -0.07%; that for `CCC(Cc1ccccc1)NC(=O)C1CCCCC1` (centres undefined), -3.87%.
Then `CCc1cccc2c(=O)c(C(=O)NCCCOC)c[nH]c12`, with 1.41%.
Then `CC(C)CN(C(=O)c1ccc2c(c1)OCO2)C1CCS(=O)(=O)C1` (centres undefined), with -0.95%; and `Cc1ccc(S(=O)(=O)c2cc3c(=O)n4cccc(C)c4nc3n(CCc3ccccc3)c2=N)cc1C`, with -2.09%.
On to `COc1ccc(-c2ccc(C(=O)NC(C)C)c3occc23)c(C)c1`, for which the inhibition is 69.8% (active).
Then `CC(C)Cn1c(N)c(C(=O)NCc2cccs2)c2nc3ccccc3nc21`, with 48.5% (active).
Then `O=C(NCCN1CCN(Cc2ccccc2)CC1)c1cc2c(=O)[nH]c3ccccc3c2s1`, with 47.8% (active); and `O=C(N/N=C/c1cccc2cccnc12)[C@H]1C[C@@H]1c1ccccc1`, with -0.16%.
The result for `Cc1cccc(C2c3c(n(C)c(=O)n(C)c3=O)N=C3c4ccccc4C(=O)C32)c1` (centres undefined) reads -1.16%; that for `CC(C)(C)NS(=O)(=O)c1ccc(NC(=O)C2CCCO2)cc1` (centres undefined), 0.12%.
In the case of `CC(C)C(=O)Nc1oc(-c2ccccc2)cc1C#N`, the inhibition was 1.2%.
As for `O=C1NC2(CCCCC2)N=C1c1ccccc1`, the inhibition was 1.74%.
Then `NC(=O)Cc1ccc2sc(-c3ccccc3)nc2c1`, with 5.06%; and `Cc1onc(-c2ccc(Cl)cc2)c1-c1ccnn1S(=O)(=O)c1ccc(Cl)cc1`, with -3.96%.
The result for `Cc1ccc(S(=O)(=O)c2nc(NCCCn3ccnc3)sc2Cl)cc1` reads 0.32%; that for `Cc1ccc(C(=O)c2coc3ccc(O)c(CN(C)C)c23)cc1`, -0.7%.
The result for `Cc1ccnc(NS(=O)(=O)c2ccc(NC(=O)c3oc4ccc(F)cc4c3C)cc2)n1` reads 1.55%.
Turning to `O=C(c1cc(-c2ccc(Cl)s2)nc2ccccc12)N1CCOCC1`, the inhibition is 93.6% (active).
The result for `CN1C(=O)C2(OCCCO2)c2cc(Cl)ccc21` reads 1.91%; that for `COc1ccc2c(c1)NP(=S)(c1ccccc1)N2` (centres undefined), 18.1%.
Then `COc1ccc(N(CC(=O)Nc2ccc(F)c(F)c2)S(=O)(=O)c2c(C)[nH]c(=O)[nH]c2=O)cc1`, with 0.84%; and `Cc1nc(NCCN)c(C#N)c2c1COC(C)(C)C2`, with 27.9% (active).
Regarding `O=C(COc1ccc([N+](=O)[O-])cc1Cl)Nc1ccc2[nH]c(=O)[nH]c2c1`, the inhibition was -1.08%.
The result for `C[C@H](CO)N1C[C@H](C)[C@@H](CN(C)S(=O)(=O)c2ccc(F)cc2)OCc2cnnn2CCCC1=O` reads -1.18%.
In the case of `Nc1ccc2c(c1)C(O)c1ccc(Cl)cc1-2` (centres undefined), the inhibition was 0.95%.
Then `CCNC(=O)CC1C(=O)N(c2ccc(F)cc2)C(=O)N1Cc1cccs1` (centres undefined), with -3.21%; and `Nc1ccccc1-c1nc2ccncc2[nH]1`, with 83.7% (active); and `CCNC(=O)COC(=O)CCNC(=O)c1cccc(C)c1`, with -2.08%.
For the molecule `Cn1ncc(N2CCN(S(=O)(=O)c3ccc(Br)cc3)CC2)c(Cl)c1=O`, the inhibition was -2.21%.
The result for `CCOc1ccc(C2C(C#N)=C(N)N(N(C)C)C3=C2C(=O)CCC3)cc1` (centres undefined) reads -0.23%.
